PINK1 modulator: A Quantitative High throughput Screen to Identify Chemical Modulators of PINK1 Expression. PINK1 immunofluorescence, high-content cytometry, 24 h. Potency, µM (highest dose often 76.6 µM), hits mostly activators. 410,000 tested, 0.2% active. AID 624263, 2012; active means well fitted activation curve with a large enough effect; inconclusive means small, poorly fitted or top-dose-only effect; cell line not stated here; further: nearly all actives have a fitted effect of over 65% in size
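Readout is PINK1 immunofluorescence, quantified alongside mitochondrial, cell and nuclear markers by laser-scanning microplate cytometry. Cells from a stable line were exposed to compound titrations (5 concentrations) for 24 hours, with CCCP controls.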
S-ASM inh: Inhibitors of Secretory Acid Sphingomyelinase (S-ASM): qHTS; placental ASM, HMU-PC fluorogenic substrate, 60 min; Potency, µM (series often up to 57.5 µM), actives largely listed as inhibitors; 340,000 tested, 0.006% active
Target sequence (P17405 47-631 limits assumed): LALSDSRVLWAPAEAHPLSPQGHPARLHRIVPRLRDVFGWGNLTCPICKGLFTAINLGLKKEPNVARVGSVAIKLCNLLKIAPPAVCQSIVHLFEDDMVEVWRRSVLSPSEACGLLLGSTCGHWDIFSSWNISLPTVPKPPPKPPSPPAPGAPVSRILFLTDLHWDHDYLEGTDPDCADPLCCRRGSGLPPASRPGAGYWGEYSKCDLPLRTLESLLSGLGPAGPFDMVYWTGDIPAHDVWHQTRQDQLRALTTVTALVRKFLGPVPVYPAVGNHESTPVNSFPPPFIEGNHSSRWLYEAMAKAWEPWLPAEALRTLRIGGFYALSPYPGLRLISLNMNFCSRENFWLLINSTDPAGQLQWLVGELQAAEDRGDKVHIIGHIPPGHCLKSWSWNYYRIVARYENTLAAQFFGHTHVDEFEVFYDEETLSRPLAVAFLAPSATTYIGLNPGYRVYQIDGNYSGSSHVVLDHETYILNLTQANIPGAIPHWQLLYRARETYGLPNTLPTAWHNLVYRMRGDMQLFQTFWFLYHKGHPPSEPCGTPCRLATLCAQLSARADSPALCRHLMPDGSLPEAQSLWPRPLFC
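Steps: dispense placental human ASM, pin compound, wait 10 min at room temperature, add HMU-PC0 substrate at 9 uM final, incubate 60 min at 37 °C, add stop solution raising pH to 10, read fluorescence.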
Mm-Cpn inhibitor: Inhibitors of TCP-1 ring complex (TRiC) of Methanococcus maripaludis (MmCpn): qHTS; purified Mm-Cpn ATPase, ADP Transcreener TR-FRET; Potency, µM (titrated, usually from 76.9 µM), usual class: inhibitors; 330,000 tested, 0.031% active; AID 504842, 2011; further: nearly all actives have a fitted effect of over 80% in size
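Purified archaeal Mm-CPN (25nM final) preincubated 10 min at 37degC with compound, then 10uM ATP for 30 min at 37degC; ADP measured by HTRF Transcreener TR-FRET; buffer 30 mM TRIS pH 7.4, 100mM KCl, 5mM MgCl2, 1mM DTT.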
CCT modulator: High-Throughput Screening for Modulators of Cytosolic Chaperonin Activity | purified chaperonin ATPase assay, HTRF ADP detection, 30 min | activity change, % (test concentration not listed), hits read low | 360,000 tested, 0.3% active; in the data active means activity change below about -30%
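Enzyme 40 or 20 nM (batch-dependent) in Tris pH 7.4/KCl/MgCl2/DTT; cpd 76 uM single point; ATP 10 uM; 30 min 37 °C; Transcreener ADP HTRF detection, 30 min RT; ratio 665/615.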
p53 reactivator: qHTS assay for re-activators of p53 using a Luc reporter; Potency, µM (top dose mostly 92.2 µM), actives largely listed as activators; 320,000 tested, 0.063% active; H1299 p53-A138V BP100-luciferase reporter, luminescence, 24 h; further: nearly all actives have a fitted effect of over 45% in size
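H1299 (p53-null), stable ts p53-A138V + BP100-Luc; 1000 cells/well, Opti-MEM/10% FBS; cpd 4 pt, 1:5; 24 h, 37 deg C, 5% CO2; detection reagent 10 min RT; luminescence.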
ALOX12 inh: Primary qHTS assay for inhibitors of human arachidonate 12S-lipoxygenase (ALOX12): Round 2 | AID 1671190, 2021 | 580,000 tested, 1.1% active | Potency, µM (doses to about 108 µM), usual class: inhibitors | purified 12hLO, xylenol orange hydroperoxide absorbance | Polyunsaturated fatty acid lipoxygenase ALOX12 (Homo sapiens), P18054
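Purified human 12hLO at 150 nM in 25 mM Hepes, 0.01% Triton X-100, pH 7.0, preincubated 15 min at room temperature with compound. Reaction started with 40 uM arachidonic acid, 30 min at room temperature. Hydroperoxide measured by Fe-xylenol orange, 573/405 nm absorbance ratio.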
Numbers stand for hits; . = inactive; ? = inconclusive; / = not tested or not shown; ! = not active in a repeat. Most compounds without a hit are left out; they make up all but 1.4% or so of the library. Unless noted, the call rests on the fitted dose curve; in most records, active means well fitted curve in the direction sought with a large enough effect; inconclusive means small, poorly fitted or top-dose-only effect, or another doubt; inactive means no such curve, though single readings can be large; an effect the other way counts as inactive or inconclusive.

SMILES | PINK1 modulator | S-ASM inh | Mm-Cpn inhibitor | CCT modulator | p53 reactivator | ALOX12 inh
CC(C)n1c(NCc2ccc(N(C)C)cc2)nc2ccccc21 | . | . | . | . | . | ?
CSC1=N/C(=C\c2ccc(C)o2)C(=O)S1 | . | . | . | . | . | 45µM
CC(C)C[C@@H]1N[C@H](C(=O)NCCN(C)C)Cc2c[nH]c3cccc1c23 | / | / | / | / | / | .
CC1CCN(C(=O)CN2C(=O)c3ccccc3S2(=O)=O)CC1 | . | . | . | . | . | .
N#Cc1ccccc1CNc1ccc(F)c(F)c1F | / | / | / | / | / | .
CC(NC(=S)NC(=O)c1ccccc1)c1ccccc1 (centres undefined) | . | . | / | . | / | .
N#CC(c1ccncc1)(c1ncc(C(F)(F)F)cc1Cl)N1CCOCC1 (centres undefined) | . | . | . | . | . | 45µM
C=CCNC(=O)CC1Nc2c3ccccc3nc(=S)n2C1=O (centres undefined) | . | . | . | . | . | 18µM
COc1ccc(-c2ocnc2C(=O)Nc2cc(Cl)ccc2OC)cc1 | / | / | / | / | / | .
Cc1ccc(-n2c(C3CCN(C(=O)COc4ccc(F)cc4)CC3)n[nH]c2=O)cc1 | / | / | / | / | / | 45µM
Cc1ccc(NC(=O)CSCc2nc3ccccc3c(=O)[nH]2)cc1 | / | / | / | / | / | .
COc1cc(C)cc2oc(=O)c(CC(=O)NCCCO)c(C)c12 | / | / | / | / | / | .
CCCCCCSc1cccc(-c2nc3cc(C)ccn3c2NC2CCCCC2)c1 | ? | . | . | . | . | .
C[N+]1(CCCCCCCCCCCCCO)CCCC1 | / | / | / | / | / | 28.2µM
OC(c1ccco1)c1nc(-c2cccs2)cs1 (centres undefined) | . | / | / | . | / | 18µM
CNC(=O)c1ccc(-c2nc(CN3CCN(C(=O)Nc4ccc(C)c(F)c4)CC3)c(C)o2)cc1 | / | / | / | / | / | .
COc1ccc(OCC(=O)NC2CCCN(Cc3ccc(Cl)cc3)C2)cc1 (centres undefined) | . | . | . | . | . | 16µM
O=C(NCc1ccc2c(c1)OCO2)c1ccc(N2CCCN(Cc3ccccc3)C2=O)cc1 | / | / | / | / | / | .
CNC(=O)c1ccc(NC(=O)c2nsc3ccccc23)cc1 | . | / | / | / | / | .
O=c1oc2ccccc2c2oc3cc(O)c(O)cc3c12 | . | . | . | . | . | 6.3µM
O=c1cc(O)nc(-c2ccc(Cl)cc2)s1 | . | . | . | . | . | 45µM
C=CCSc1nnc(N2C(=O)C(O)=C(C(=O)c3ccco3)C2c2ccccc2F)s1 (centres undefined) | . | . | . | . | . | 0.63µM
CCOc1cccc(C(=O)NC(=S)Nc2ccccc2)c1 | . | . | . | . | ? | 14µM
O=C(NC(=S)Nc1cccc(O)c1)C12CC3CC(CC(C3)C1)C2 | . | / | / | . | / | 22µM
Cc1ccc(N=Cc2ccc(N(C)C)cc2)cc1 | . | . | . | . | . | .
SMILES | PINK1 modulator | S-ASM inh | Mm-Cpn inhibitor | CCT modulator | p53 reactivator | ALOX12 inh
CCOC(=O)c1c(-c2cccs2)csc1N | . | . | . | . | . | 45µM
Cc1cnc(CNc2cc(-c3ccc(C(=O)N(C)C)cc3)ncn2)cn1 | . | / | / | / | / | ?
CCCOC(=S)N/C(=N\S(=O)(=O)c1ccccc1)c1ccccc1 | . | . | . | . | . | 35µM
C=CCOC(=O)C1=C(C)OC(N)=C(C#N)C1c1ccc(OC)c(CSc2ccccn2)c1 (centres undefined) | . | . | . | -84.7 | . | .
Cc1cccc(Cn2c(N3CCN(C(=O)c4ccco4)CC3)nc3c2c(=O)n(C)c(=O)n3C)c1 | / | / | / | / | / | .
Cc1ccccc1NCc1ccc(O)c2ncccc12 | 11µM | . | . | . | . | ?
O=C(Nc1ccc(Br)c2ccccc12)c1ccc2ccccc2c1O | 25µM | . | ? | . | . | .
Clc1ccc(Cn2c(/C=C/c3ccco3)nc3ccccc32)cc1 | . | . | . | . | ? | 18µM
CC(CCc1ccc(O)cc1)NCc1ccc(Br)cc1 (centres undefined) | . | . | . | . | . | 13µM
CC(CCc1ccco1)NC(=O)C1CCN(c2ccc3nnc(C(F)(F)F)n3n2)CC1 (centres undefined) | / | / | / | / | / | .
CCOC(=O)Cc1csc(NC(=O)c2sc3nc4ccc(CC)cc4cc3c2N)n1 | 39.8µM | . | . | . | . | .
COC(=O)C(C)NC(=S)N1CCN(c2c(F)cc3c(=O)c(C(=O)O)cn(C4CC4)c3c2OC)CC1C (centres undefined) | . | . | . | . | . | 8.91µM
CC(CN1CCCCC1)OC(=O)c1cccc(F)c1 (centres undefined) | . | . | . | . | . | 56µM
O=C(NC[C@H]1Cn2c(-c3ccc4c(c3)OCCO4)cnc2CO1)Nc1ccccc1 | / | / | / | / | / | .
C=CS(=O)(=O)c1ccc(Oc2ccc(S(=O)(=O)C=C)cc2)cc1 | . | . | . | -45 | . | .
Cc1cc(OCC(=O)OCC(=O)NCc2cccs2)ccc1Cl | . | . | . | -33 | . | .
CC(NC(=O)OC(C)(C)C)C(=O)NC(CCC(=O)OCc1ccccc1)C(N)=O (centres undefined) | . | . | . | -60 | . | .
O=C(Nc1ccccc1)N1c2ccccc2Sc2ccccc21 | / | / | / | / | / | .
Cc1ccc(C)c(S(=O)(=O)N2[C@@H]3CC[C@H]2CC(NC(=O)c2ccc(F)cc2)C3)c1 (some centres undefined) | / | / | / | / | / | .
FC(F)(F)c1ccccc1NC(=S)N1CCCC1 | . | . | . | -38 | . | ?
Cc1ccc2nc(-c3ccc(SCC(=O)N4CCc5ccccc54)nc3)[nH]c2c1 | . | . | . | -44 | ? | .
Cc1ccc(N/N=C(\C#N)C(N)=S)c(C)c1 | . | . | . | . | . | 8.9µM
Cc1ccc2nc(SCC(=O)N3c4ccccc4CC3C)c(C)cc2c1 (centres undefined) | . | . | . | . | . | .
COc1ccc(S(=O)(=O)N2N=C(c3cccc(NS(C)(=O)=O)c3)CC2c2ccco2)cc1 (centres undefined) | . | . | . | -69 | . | .
O=C1C=CC(=O)N1c1ccccc1N1C(=O)C=CC1=O | . | . | / | . | / | .
SMILES | PINK1 modulator | S-ASM inh | Mm-Cpn inhibitor | CCT modulator | p53 reactivator | ALOX12 inh
O=C1c2nc3cc(-c4ccco4)[nH]n3c(=O)c2CN1Cc1ccccc1 | . | . | . | . | . | 22µM
Cc1ccc(C(=O)C(C)OC(=O)c2ccc(S(=O)(=O)N(C)C)cc2)cc1C (centres undefined) | / | / | / | / | / | .
Cc1cc(C(F)(F)F)nn1CC(=O)Nc1cccnc1 | . | . | . | -41 | . | .
N[C@@H](Cc1cc(I)c(O)c(I)c1)C(=O)O | . | . | . | . | . | 0.51µM!
C[C@@H](NC(=O)c1ccc(F)cc1)c1onc(-c2ccccc2)c1C(=O)O | / | / | / | / | / | .
Cc1ccn2cc(-c3c(-c4ccccc4Cl)n(C)c(=O)n(C)c3=O)nc2c1 | / | / | / | / | / | .

High-throughput results deposited in PubChem BioAssay by National Center for Advancing Translational Sciences (NCATS).
